# Laboratory results taken from PubChem BioAssay AID1457 (National Center for Advancing Translational Sciences (NCATS), 2008).
# Among all 210,000 compounds or so, about 730 (0.35%) were called active. Another 1% or so got no clear call; they are omitted. For the sample, actives were picked, then their nearest neighbours and some compounds at random. Unmarked numbers belong to inactive results. Calls follow the shape of the dose curve; as a rule, active = well fitted inhibition curve with a large enough effect; inconclusive = small, poorly fitted or top-dose-only effect; inactive = no such curve, though single readings can be large or run the other way.
# Experiment: qHTS Assay for Identifying the Cell-Membrane Permeable IMPase Inhibitors: Potentiation with Lithium;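 also: IP1 builds up when IMPase is blocked and the TR-FRET signal falls; nearly all actives have a fitted effect of over 50% in size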;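 as to activity, negative = IMPase inhibition: plate controls were basal vehicle for no effect and high inhibitor control for full effect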
# Conditions: CHO-M1 cells, IP1 TR-FRET (IP-One), carbachol + lithium; series mostly up to 59.4 µM; activity, negative = IMPase inhibition: at the top concentration
# Source text: NIH Chemical Genomics Center [NCGC]
# NIH Molecular Libraries Probe Production centers Network [MLPCN]
# Assay Submitter (PI): Wei Zheng
# Lithium has been widely used for the treatment of bipolar disorder. But lithium has a narrow therapeutic index and it can cause side effects such as thirst, weight gain, tremor, polyuria and memory problems. Although the mechanism for lithium action in treatment of bipolar disorder is still not fully understood, inhibition of inositol monophosphatase (IMPase) and the subsequent depletion of the inositol pool in living cells have been implicated as the primary therapeutic benefit of lithium therapy. Therefore, a selective IMPase inhibitor with reduced side effects might be a good drug candidate to replace lithium for the treatment of bipolar disorder. Several IMPase inhibitors have been discovered previously. However, they are not suitable for therapeutic use because of their poor cell membrane penetrability or oral bioavailability; the development of new cell-permeable IMPase inhibitors is needed.
# IMPase catalyzes the hydrolysis of inositol-1-phosphate (IP1) to release free inositol. Binding of an agonist to a Gq coupled GPCR results in the activation of PLC, which hydrolyzes the PIP2 to form inositol-1,4,5-trisphosphate (IP3) and diacyl glycerol (DAG). While DAG activates protein kinase C (PKC), IP3 triggers the elevation of intracellular free Ca2+. The IP3 is very rapidly inactivated by hydrolysis to IP2, IP1 and then inositol by a series of enzymes including IMPase. Free inositols are used for synthesis of PI and thus start another inositol cycle.
# To identify new cell-permeable IMPase inhibitors, we developed a cell-based IMPase assay in which the cytosolic IP1 is measured by a time-resolved fluorescence resonance energy transfer (TR-FRET) assay. In this assay, an IP1 specific antibody is used to detect the labeled IP1 tracer. When the cell lysate contains the elevated IP1 due to the inhibition of IMPase, the TR-FRET between the labeled antibody and IP1 tracer is disrupted resulting in a reduction in the total signal. Since the TR-FRET is used, this cell-based assay is a homogenous assay without cell wash and medium change that is suitable for assay miniaturization and HTS. In this particular assay, a small amount of lithium is added to potentiate the response of weak activators.
# NCGC Assay Protocol Summary:
# A Chinese hamster ovary (CHO) cell line stably expressing the M1 receptor (CHO-M1) was obtained from ATCC and maintained in F-12 Kaighn's media (Invitrogen, Carlsbad, CA) supplemented with 10 % FBS, 100 units/ml penicillin, 100 ug/ml streptomycin and 250 ug/ml geneticin at 37C, 5% CO2 in a humidified atmosphere. Before the assay, aliquots of cells were frozen and stored at -135C. The assay was performed in 1536-well format. Data are reported for both the ratio of the two emission wavelengths, and also for the component 'donor' channel, Em2=620. […] AC50 values were determined from concentration-response data modeled with the standard Hill equation.
# (1) Frozen CHO-M1 cells were thaw, washed once with fresh media and resuspended in F12K media containing 10% FBS, 100 units/ml penicillin and 100 ug/ml streptomycin. Cells were plated at 4ul/well (2000 cells) in white, tissue culture treated 1536-well plates, and then cultured at 37C, 5 % CO2 for 16 to 30 hours.
# (2) Add 23 nl/well of compound in DMSO solution. The final titration for each compound was between 0.6 nM and 46 uM.
# (4) Incubation at 37C, 5 % CO2 for 30 min.
# (5) Add 1 ul/well of d2-conjugated IP1 (d2-IP1) and 1 ul/well of Eu+ cryptate conjugated anti-IP1 antibody (Eu+-Ab) prepared in the cell lysis buffer, both from the IP-One kit (Cisbio, MA).
# (6) Incubate at room temperature for 10 minutes.
# (7) Detect the assay plate (Ex = 320, Em1 =665 and Em2 620) in a ViewLux plate reader.
# Potency is read from the fitted curve at half-maximal effect.
SMILES,Potency,"activity, negative = IMPase inhibition"
CC(C)(c1ccccc1)c1ccc(O)cc1,,0.357%
CC[N+](C)(CC)CCC[n+]1c(-c2ccccc2)c2cc(N)ccc2c2ccc(N)cc21,inactive,
COc1cc(C(c2c(O)c3ccccc3oc2=O)c2c(C)n(C)n(-c3ccccc3)c2=O)ccc1O (stereo not given),,1.66%
c1ccc(N2CC[C@@]3(CCCNC3)C2)nc1,,15%
O=P(O)(O)C(O)c1ccc2ccccc2c1 (stereo not given),,31.4%
CC(=O)c1c(O)c(C)c(O)c(Cc2c(O)c3c(c(C(=O)/C=C\c4ccccc4)c2O)OC(C)(C)C=C3)c1O,,26.8%
CCC(=O)CC(c1ccc([N+](=O)[O-])cc1)c1c(O)c2ccccc2oc1=O (stereo not given),,-1.57% [at 38.3 µM]
O=c1oc2ccccc2c(O)c1C(c1ccccc1O)c1c(O)c2ccccc2oc1=O,10 µM (active),
CC[C@@](O)(C(=O)O)c1cc2n(c(=O)c1CO)Cc1cc3ccccc3nc1-2,,-9.04%
Clc1ccccc1,,-3.42%
CN(C)[C@@H]1C(=O)C(C(N)=O)=C(O)[C@@]2(O)C(=O)C3=C(O)c4c(O)cccc4[C@@](C)(O)C3CC12 (stereo not given in full),8.91 µM (active),
O=C(O)C(=O)Cc1ccc2c(c1)OCO2,,4.01%
O=C(CN1CCN(S(=O)(=O)c2ccc3ccccc3c2)CC1)NC(=O)NC1CCCCC1,,42.4% [at 38.3 µM]
CN(C)C1C(=O)C(C(N)=O)=C(O)[C@@]2(O)C(=O)C3=C(O)c4c(O)cccc4[C@@](C)(O)C3C[C@@H]12 (stereo not given in full),10 µM (active),
c1ccc(Cc2nn3c(Cn4cnc5ccccc54)nnc3s2)cc1,,47% [at 38.3 µM]
